# Data taken from PubChem BioAssay (Tox21).
# Records with an inconclusive call do not appear. Active and inactive are the calls of the source. Calls come from the whole dose curve; as a rule, active = well fitted cell-killing curve with a large enough effect in the repeat runs; inconclusive = weak or mixed curves, or effect the other way; inactive = flat fitted curve, though single readings scatter.
# Test: Human pregnane X receptor (PXR) small molecule agonists, qHTS cell viability counter screen (AID 1346977); note: nearly all actives have a fitted effect of over 50% in size
# Conditions: PXR-Luc HepG2 viability, CellTiter-Fluor, 24 h; series mostly up to 92.4 µM; activity change, negative = cytotoxicity: at the top concentration
# Excerpt: U.S. Tox21 Program National Center for Advancing Translational Sciences [NCATS] NIH Chemical Genomics Center [NCGC] U.S. Environmental Protection Agency [EPA] National Institutes of Environmental Health Sciences [NIEHS] National Toxicology Program [NTP] U.S. Food and Drug Administration [FDA] Tox21 Assay Overview: The human pregnane X receptor (hPXR) regulates the expression of several drug metabolizing enzymes and induction of these proteins is a major mechanism for developing drug resistance in cancer. One such key enzyme catalyzing the drug metabolism is cytochrome P450 3A4 (CYP3A4). Changes in CYP3A4 expression affect drug metabolism, thereby reducing the therapeutic efficacy and altering toxicological response to a drug and which finally causes adverse drug interaction. To screen Tox21 libraries for compounds that activate hPXR-mediated CYP3A4 gene expression, PXR-Luc HepG2 cells were used. Also cytotoxicity of the compounds was tested in parallel by measuring the cell viability using CellTiter-Fluor assay system in the same wells.
# Tox21 Assay Protocol Summary: PXR-Luc HepG2 cells were dispensed at 2,000 per well in 5uL of assay medium containing 5% charcoal-stripped FBS into white solid bottom 1536-well plates (Corning Life Sciences, Corning, NY) using a Multidrop Combi (Thermo Scientific, Waltham, MA) dispenser. The assay plates were incubated at 37 C and 5% CO2 for 5hr, and then 23nL of compounds dissolved in DMSO and positive control were transferred using a Pintool station (Wako, San Diego, CA). The assay plates were incubated at 37C and 5% CO2 for 24hr. For cytotoxicity read, after 23hr incubation at 37C, 1uL CellTiter-Fluor reagent (Promega Corporation, Madison, WI) was added to each well of the assay plates using Flying Reagent Dispenser (FRD, Aurora Discovery, San Diego, CA). After 1hr incubation at 37C and 5% CO2, the fluorescence signal was quantified using a ViewLux plate reader (PerkinElmer, Shelton, CT).
# % is set by controls: 0 for no effect and ±100 for the full control effect; potency is the fitted concentration of half-maximal effect.
SMILES,"activity change, negative = cytotoxicity",Potency
CCCSP(=O)(OCC)Oc1ccc(Br)cc1Cl (stereo not given),3.24% [at 42.5 µM] (inactive),–
C[N+](=O)[O-],-2.4% (inactive),–
Nc1cnn(-c2ccccc2)c(=O)c1Cl,8.9% (inactive),–
OC(c1ccc(F)cc1)(c1cncnc1)c1ccccc1Cl (stereo not given),5.9% (inactive),–
CNNC,-0.203% (inactive),–
Cc1ncc2n1-c1ccc(Cl)cc1C(c1ccccc1F)=NC2,25.8% [at 42.5 µM] (inactive),–
CCOP(=S)(OCC)Oc1nc(Cl)n(C(C)C)n1,4.78% (inactive),–
C[C@H]1CCC[C@H](O)CCCCCc2cc(O)cc(O)c2C(=O)O1,–,48.9 µM (active)
CCOC(=O)N(C)C(=O)CSP(=S)(OCC)OCC,6.43% (inactive),–
C=CCC1=C(C)[C@@H](OC(=O)[C@@H]2[C@@H](C=C(C)C)C2(C)C)CC1=O,–,61.1 µM (active)
CCOP(=S)(OCC)Oc1cc(-c2ccccc2)on1,16.6% (inactive),–
Cc1cnc[nH]1,-1.31% (inactive),–
OCCBr,-3.41% (inactive),–
Cc1cc(C)nc(Nc2ccccc2)n1,6.56% (inactive),–
O=C(Nc1ccccc1)N(Cc1ccc(Cl)cc1)C1CCCC1,–,61.1 µM (active)
O=C(Oc1ccc(Br)cc1)N1CCN2CCC1CC2,0.722% (inactive),–
[Cl][Sn]([Cl])([Cl])[Cl],18.1% (inactive),–
Nc1cc(Cl)ccc1O,-21.2% (inactive),–
ClCCCN1CCN(c2cccc(Cl)c2)CC1,5.7% [at 42.5 µM] (inactive),–
COc1ccc(C(=O)N2CCCC2=O)cc1,6.38% [at 42.5 µM] (inactive),–

SMILES,"activity change, negative = cytotoxicity",Potency
O=[N+]([O-])c1ccc2c3c(cccc13)CC2,-14.5% (inactive),–
CC(C)COP(=O)(OCC(C)C)OCC(C)C,3.65% (inactive),–
COP(=S)(OC)Oc1ccc(S(N)(=O)=O)cc1,22.1% [at 42.5 µM] (inactive),–
CCC(Cl)[N+](=O)[O-] (stereo not given),9.8% (inactive),–
O=C(Nc1ccccc1)c1ccccc1I,-20% (inactive),–
N#CC(O)c1ccccc1 (stereo not given),1.57% (inactive),–
CCCCOC(=O)c1ccccc1C(=O)O,0.256% (inactive),–
N#CC(CCc1ccc(Cl)cc1)(Cn1cncn1)c1ccccc1 (stereo not given),–,61.1 µM (active)
[As]#[In],3.7% (inactive),–
O=NN1CCCCC1,8.66% (inactive),–
C=C(C)[C@@H]1CC=C(C=O)CC1,1.75% (inactive),–
CCC1(c2ccccc2)C(=O)N=C(O)NC1=O (stereo not given),-1.08% (inactive),–
O=[N+]([O-])c1ccc(CBr)cc1,0.829% (inactive),–
Clc1cccc(N2CCNCC2)c1,-2.86% [at 42.5 µM] (inactive),–
CCCSC(=O)Cl,-0.829% (inactive),–
CCC(C)n1c(=O)[nH]c(C)c(Br)c1=O (stereo not given),12.2% (inactive),–
COc1cc(OC)nc(Oc2cccc(Oc3nc(OC)cc(OC)n3)c2C(=O)O)n1,-1.95% (inactive),–
O=[N+]([O-])c1cccc(O)c1,-1.43% (inactive),–
CS(=O)(=O)c1cc(C(F)(F)F)ccc1C(=O)c1cnoc1C1CC1,13.7% (inactive),–
Nc1ccccc1Cl,-3.4% (inactive),–
